PubChem BioAssay (Tox21)
Results filed as inconclusive are left out. The source made the active and inactive calls. The call rests on the fitted dose curve; in most records, active means well fitted cell-killing curve with a large enough effect in the repeat runs; inconclusive means weak or mixed curves; inactive means flat fitted curve, though single readings scatter.

test: qHTS RealTime-Glo MT Cell Viability Assay in HepG2 cells - 8 hour (AID 1224873); details: RealTime-Glo luminescence; series mostly up to 76.8 µM; further: nearly all actives have a fitted effect of over 55% in size
Source text: National Center for Advancing Translational Sciences [NCATS]
NIH Chemical Genomics Center [NCGC]
U.S. Environmental Protection Agency [EPA]
National Institutes of Environmental Health Sciences [NIEHS]
National Toxicology Program [NTP]
U.S. Food and Drug Administration [FDA]
Measure of cell viability is critical in the cell-base assay. Analysis of cell viability is necessary for the characterization of cell responses to cytotoxic drugs and environmental stress. A RealTime-Glo MT Cell Viability Assay to monitor cell viability in real time of continues cell culture during 40 hours of compound treatment was used to screen Tox21 10K library compounds in HepG2 cells. The RealTime-Glo MT Cell Viability Assay is a nonlytic, homogeneous, bioluminescent method to measure cell viability in real time using a simple, plate-based method. The assay involves adding NanoLuc luciferase and a cell-permeant prosubstrate to cells in culture. Viable cells reduce the proprietary prosubstrate to generate a substrate for NanoLuc luciferase. This substrate diffuses from cells into the surrounding culture medium, where it is rapidly used by the NanoLuc Enzyme to produce a luminescent signal. The signal correlates with the number of viable cells, making the assay well suited for cytotoxicity studies.
Tox21 Assay Protocol Summary:
The mixture of HepG2 cell suspension and reagents were dispensed at 600cells/6 ul/well in 1536-well tissue culture treated black solid bottom plates using a Multidrop dispenser. After the assay plates were incubated at a 37 C/5% CO2 incubator for 5 hours, 23 nL of compounds dissolved in DMSO, positive and negative controls was transferred to the assay plate by a pintool work station. The plates were incubated at 37 C for 40 hours. The luminescence intensity were measured at 0h, 8h, 16h, 24h, 32h and 40h time points using ViewLux plate reader during compound treatment.

| Structure (SMILES) | outcome |
| --- | --- |
| CNC(=O)Oc1cccc2ccccc12 | inactive |
| C[C@H]1C(=O)O[C@@H]2CCN3CC=C(COC(=O)[C@](C)(O)[C@]1(C)O)[C@H]23 | inactive |
| Cc1cccc(C)c1NC(=O)CN1CCCC1=O | inactive |
| O=C(O)c1cc(Oc2ccc(C(F)(F)F)cc2Cl)ccc1[N+](=O)[O-] | inactive |
| COP(=S)(OC)Oc1ccc(SC)c(C)c1 | inactive |
| COc1cc(-c2ccc(N)c(OC)c2)ccc1N | inactive |
| Cc1cc(Cl)ccc1OC(C)C(=O)O (stereo not given) | inactive |
| O=C(O)C(Br)Br | inactive |
| Nc1ccc(N)cc1 | inactive |
| Cc1cc(O)ccc1Cl | inactive |
| Nc1ncc([N+](=O)[O-])s1 | inactive |
| [N-]=[N+]=CC(=O)OC[C@H](N)C(=O)O | inactive |
| C=CC(=O)OCCCCCC(C)C | inactive |
| CNC(=O)O/N=C(\SC)C(=O)N(C)C | inactive |
| O=C(O)C1C(C(=O)O)C2(Cl)C(Cl)=C(Cl)C1(Cl)C2(Cl)Cl (stereo not given) | inactive |
| Clc1cnc(Oc2ccc(Oc3ncc(Cl)cc3Cl)cc2)c(Cl)c1 | inactive |
| CN(C)C(=O)C(c1ccccc1)c1ccccc1 | inactive |
| Cc1ccc(N)cc1 | inactive |
| O=C(O)Cc1ccccc1 | inactive |
| CN1C(=O)CCS(=O)(=O)C1c1ccc(Cl)cc1 (stereo not given) | inactive |

| Structure (SMILES) | outcome |
| --- | --- |
| CNC(=O)O/N=C/C(C)(C)SC | inactive |
| CNc1cnn(-c2cccc(C(F)(F)F)c2)c(=O)c1Cl | inactive |
| OC[C@@H](O)[C@H]1O[C@@H]2O[C@H](C(Cl)(Cl)Cl)O[C@@H]2[C@H]1O | inactive |
| CCSC(=O)N1CCCCCC1 | inactive |
| COc1nc(NC(C)C)nc(NC(C)C)n1 | inactive |
| N#CN=C(N)N | inactive |
| OCCCCO | inactive |
| O=C(O)CCCc1ccc(N(CCCl)CCCl)cc1 | inactive |
| CN(C)C(=O)Cl | inactive |
| N#Cc1cccc(C#N)c1 | inactive |
| ClCCOCCCl | inactive |
| CC12CC1(C)C(=O)N(c1cc(Cl)cc(Cl)c1)C2=O (stereo not given) | inactive |
| Oc1c(Br)cc(Br)cc1Br | inactive |
| ClC(Cl)c1ccccc1 | inactive |
| C=CC(=O)OCC(CC)CCCC (stereo not given) | inactive |
| Cc1cccc(C)c1N | inactive |
| CC(=O)/C=C/c1ccccc1 | inactive |
| CCNc1nc(Cl)nc(NC(C)C)n1 | inactive |
| N#Cc1ccccn1 | inactive |
| C/C=C/c1ccc2c(c1)OCO2 | inactive |
